# From the supplement of paper PMC4466140
# Tests used:
# Test in all cases: SPOT peptide array binding signal intensity (averaged, normalized) (arbitrary units (background-subtracted, floor 0; scale differs between SH3 domains)); higher = stronger binding of the SH3 domain to the peptide
# [1] = target: AgAbp1
# Outline: (§1)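 Peptides were synthetic 15-mers on cellulose membranes, with every cysteine replaced by serine. They were incubated overnight at 4°C with GST-SH3 domains from four yeast species at 10 μg/ml in TBS-based blocking buffer. Binding signal, the replicate-averaged normalized and background-subtracted spot intensity, is in arbitrary units that differ between domains.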
# [2] = target: AgBbc1
# Outline: as §1
# [3] = target: AgBem1-D1
# Outline: as §1
# [4] = target: AgBzz1-D1
# Outline: as §1
# [5] = target: AgBzz1-D2
# Outline: as §1
# [6] = target: AgCyk3
# Outline: as §1
# [7] = target: AgFus1
# Outline: as §1
# [8] = target: AgHof1
# Outline: as §1
# [9] = target: AgHse1
# Outline: as §1
# [10] = target: AgLsb1
# Outline: as §1
# [11] = target: AgLsb4
# Outline: as §1
# [12] = target: AgMyo5
# Outline: as §1
# [13] = target: AgNbp2
# Outline: as §1
# [14] = target: AgRvs167
# Outline: as §1
# [15] = target: AgSho1
# Outline: as §1
# [16] = target: AgSla1-D1-D2
# Outline: as §1
# [17] = target: AgSla1-D3
# Outline: as §1
# [18] = target: CaAbp1-D1
# Outline: as §1
# [19] = target: CaAbp1-D2
# Outline: as §1
# [20] = target: CaBbc1
# Outline: as §1
# [21] = target: CaBem1-D1
# Outline: as §1
# [22] = target: CaBzz1-D1
# Outline: as §1
# [23] = target: CaBzz1-D2
# Outline: as §1
# [24] = target: CaCyk3
# Outline: as §1
# [25] = target: CaFus1
# Outline: as §1
# [26] = target: CaHof1
# Outline: as §1
# [27] = target: CaHse1
# Outline: as §1
# [28] = target: CaLsb1
# Outline: as §1
# [29] = target: CaLsb4
# Outline: as §1
# [30] = target: CaMyo5
# Outline: as §1
# [31] = target: CaNbp2
# Outline: as §1
# [32] = target: CaRvs167
# Outline: as §1
# [33] = target: CaRvs167-3
# Outline: as §1
# [34] = target: CaSho1
# Outline: as §1
# [35] = target: CaSla1-D1-D2
# Outline: as §1
# [36] = target: CaSla1-D3
# Outline: as §1
# [37] = target: ScAbp1
# Outline: as §1
# [38] = target: ScBbc1
# Outline: as §1
# [39] = target: ScBem1-D1
# Outline: as §1
# [40] = target: ScBzz1-D1
# Outline: as §1
# [41] = target: ScBzz1-D2
# Outline: as §1
# [42] = target: ScCyk3
# Outline: as §1
# [43] = target: ScFus1
# Outline: as §1
# [44] = target: ScHof1
# Outline: as §1
# [45] = target: ScHse1
# Outline: as §1
# [46] = target: ScLsb1
# Outline: as §1
# [47] = target: ScLsb2
# Outline: as §1
# [48] = target: ScLsb3
# Outline: as §1
# [49] = target: ScLsb4
# Outline: as §1
# [50] = target: ScMyo3
# Outline: as §1
# [51] = target: ScMyo5
# Outline: as §1
# [52] = target: ScNbp2
# Outline: as §1
# [53] = target: ScPex13
# Outline: as §1
# [54] = target: ScRvs167
# Outline: as §1
# [55] = target: ScSho1
# Outline: as §1
# [56] = target: ScSla1-D1-D2
# Outline: as §1
# [57] = target: ScSla1-D3
# Outline: as §1
# [58] = target: SpAbp1-D1
# Outline: as §1
# [59] = target: SpBbc1
# Outline: as §1
# [60] = target: SpBzz1-D1
# Outline: as §1
# [61] = target: SpBzz1-D2
# Outline: as §1
# [62] = target: SpCyk3
# Outline: as §1
# [63] = target: SpHof1
# Outline: as §1
# [64] = target: SpHof1-2
# Outline: as §1
# [65] = target: SpHof1-3
# Outline: as §1
# [66] = target: SpHse1
# Outline: as §1
# [67] = target: SpLsb1
# Outline: as §1
# [68] = target: SpLsb4
# Outline: as §1
# [69] = target: SpMyo1
# Outline: as §1
# [70] = target: SpNbp2
# Outline: as §1
# [71] = target: SpPex13
# Outline: as §1
# [72] = target: SpRvs167
# Outline: as §1
# [73] = target: SpSla1-D1-D2
# Outline: as §1
# [74] = target: SpSla1-D3
# Outline: as §1
binder,measurement,setting,value
ALFRLSFFFPLDPAY,SPOT peptide array binding signal intensity,[1],90.5
same,SPOT peptide array binding signal intensity,[2],59.5
same,SPOT peptide array binding signal intensity,[3],487
same,SPOT peptide array binding signal intensity,[4],204
same,SPOT peptide array binding signal intensity,[5],161
same,SPOT peptide array binding signal intensity,[6],40.5
same,SPOT peptide array binding signal intensity,[7],3740
same,SPOT peptide array binding signal intensity,[8],184
same,SPOT peptide array binding signal intensity,[9],2470
same,SPOT peptide array binding signal intensity,[10],66
same,SPOT peptide array binding signal intensity,[11],1960
same,SPOT peptide array binding signal intensity,[12],6.5
same,SPOT peptide array binding signal intensity,[13],796
same,SPOT peptide array binding signal intensity,[14],40.7
same,SPOT peptide array binding signal intensity,[15],2320
same,SPOT peptide array binding signal intensity,[16],150
same,SPOT peptide array binding signal intensity,[17],25.5
same,SPOT peptide array binding signal intensity,[18],494
same,SPOT peptide array binding signal intensity,[19],621
same,SPOT peptide array binding signal intensity,[20],162
same,SPOT peptide array binding signal intensity,[21],141
same,SPOT peptide array binding signal intensity,[22],574
same,SPOT peptide array binding signal intensity,[23],416
same,SPOT peptide array binding signal intensity,[24],68
same,SPOT peptide array binding signal intensity,[25],4730
same,SPOT peptide array binding signal intensity,[26],10
same,SPOT peptide array binding signal intensity,[27],985
same,SPOT peptide array binding signal intensity,[28],79.5
same,SPOT peptide array binding signal intensity,[29],278
same,SPOT peptide array binding signal intensity,[30],156
MKRSRPSRSIPYTTP,SPOT peptide array binding signal intensity,[1],92
same,SPOT peptide array binding signal intensity,[2],65.5
same,SPOT peptide array binding signal intensity,[3],152
same,SPOT peptide array binding signal intensity,[4],53
same,SPOT peptide array binding signal intensity,[5],22
same,SPOT peptide array binding signal intensity,[6],8
same,SPOT peptide array binding signal intensity,[7],121
same,SPOT peptide array binding signal intensity,[8],23.5
same,SPOT peptide array binding signal intensity,[9],274
same,SPOT peptide array binding signal intensity,[10],3.5
same,SPOT peptide array binding signal intensity,[11],37
same,SPOT peptide array binding signal intensity,[12],3.25
same,SPOT peptide array binding signal intensity,[13],324
same,SPOT peptide array binding signal intensity,[14],2.5
same,SPOT peptide array binding signal intensity,[15],30.5
same,SPOT peptide array binding signal intensity,[16],21.5
same,SPOT peptide array binding signal intensity,[17],≤ 0
same,SPOT peptide array binding signal intensity,[18],504
same,SPOT peptide array binding signal intensity,[19],476
same,SPOT peptide array binding signal intensity,[20],347
same,SPOT peptide array binding signal intensity,[21],47.5
same,SPOT peptide array binding signal intensity,[22],172
same,SPOT peptide array binding signal intensity,[23],158
same,SPOT peptide array binding signal intensity,[24],108
same,SPOT peptide array binding signal intensity,[25],334
same,SPOT peptide array binding signal intensity,[26],≤ 0
same,SPOT peptide array binding signal intensity,[27],55.5
same,SPOT peptide array binding signal intensity,[28],2.75
same,SPOT peptide array binding signal intensity,[29],590
same,SPOT peptide array binding signal intensity,[30],13.8
same,SPOT peptide array binding signal intensity,[31],421
same,SPOT peptide array binding signal intensity,[32],18.3
same,SPOT peptide array binding signal intensity,[33],2
same,SPOT peptide array binding signal intensity,[34],250
same,SPOT peptide array binding signal intensity,[35],60
same,SPOT peptide array binding signal intensity,[36],14
same,SPOT peptide array binding signal intensity,[37],20
same,SPOT peptide array binding signal intensity,[38],18.8
same,SPOT peptide array binding signal intensity,[39],7
same,SPOT peptide array binding signal intensity,[40],27
same,SPOT peptide array binding signal intensity,[41],23
same,SPOT peptide array binding signal intensity,[42],37
same,SPOT peptide array binding signal intensity,[43],129
same,SPOT peptide array binding signal intensity,[44],0.5
same,SPOT peptide array binding signal intensity,[45],570
same,SPOT peptide array binding signal intensity,[46],10.2
same,SPOT peptide array binding signal intensity,[47],4
same,SPOT peptide array binding signal intensity,[48],320
same,SPOT peptide array binding signal intensity,[49],72
same,SPOT peptide array binding signal intensity,[50],10.5
same,SPOT peptide array binding signal intensity,[51],8
same,SPOT peptide array binding signal intensity,[52],620
same,SPOT peptide array binding signal intensity,[53],10
same,SPOT peptide array binding signal intensity,[54],19.8
same,SPOT peptide array binding signal intensity,[55],351
same,SPOT peptide array binding signal intensity,[56],126
same,SPOT peptide array binding signal intensity,[57],43.5
same,SPOT peptide array binding signal intensity,[58],507
same,SPOT peptide array binding signal intensity,[59],15.5
same,SPOT peptide array binding signal intensity,[60],239
same,SPOT peptide array binding signal intensity,[61],1.5
same,SPOT peptide array binding signal intensity,[62],14
same,SPOT peptide array binding signal intensity,[63],50.2
same,SPOT peptide array binding signal intensity,[64],30
same,SPOT peptide array binding signal intensity,[65],244
same,SPOT peptide array binding signal intensity,[66],177
same,SPOT peptide array binding signal intensity,[67],4.5
same,SPOT peptide array binding signal intensity,[68],580
same,SPOT peptide array binding signal intensity,[69],82.5
same,SPOT peptide array binding signal intensity,[70],224
same,SPOT peptide array binding signal intensity,[71],16
same,SPOT peptide array binding signal intensity,[72],10.8
same,SPOT peptide array binding signal intensity,[73],≤ 0
same,SPOT peptide array binding signal intensity,[74],7
